Common to all, as to assay: NCI-60 one-dose screen, 48 h (100 = growth as untreated, 0 = no growth, -100 = all killed)
What all share (conditions): 10 µM unless noted

Assay [1] concerns T-47D breast.
In assay [2] the test system is BT-549 breast.
For assay [3], the system named is MDA-MB-435 melanoma.
The subject of assay [4] is SW-620 colon.
For assay [5], the system named is MCF7 breast.
Assay [6] has as its system HCT-116 colon.
Assay [7] concerns HCC-2998 colon.
The test system of assay [8] is KM12 colon.

SMILES strings stand for the structures. The panel holds about 83,000 compounds, 20% with a hit somewhere; the sample as a whole holds those more often.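 Cells were grown in 96-well plates and exposed to the test compound at a single concentration for 48 hours; results are reported as percent growth, with values below 10 considered active.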 Unmarked numbers belong to inactive results. Active and inactive are the calls of the source.

As to `O=Cc1ccc(O)c(O)c1`, the growth was 83.2% in assay [1]; 101% in assay [2]; 102% in assay [3]; 113% in assay [4]; 96.5% in assay [5]; 98.5% in assay [6]. The growth in assay [7] was 93.3%; in assay [8], 91.2%.
`Clc1cccc(Cl)c1C1CSc2ccccc2N=C1c1ccccc1` (configuration not stated): the growth in assay [1] was 65.4%; in assay [2] it was 42%; in assay [3], 15.4%; in assay [4], 3.48% (active); in assay [5] it was 9.8% (active); in assay [6], 19.3%. For the same molecule, the growth in assay [8] was 44.1%.
`COc1ccc(/C=N/NC(=O)COCC(=O)N/N=C/c2ccc(OC)cc2)cc1`: the growth in assay [1] was 104%; in assay [2] it was 118%; in assay [3] it was 98.2%; in assay [4], 108%; in assay [5], 95.9%; in assay [6] it was 111%. Also, the growth was 111% in assay [7] and 107% in assay [8].
Regarding `O=C(c1ccccc1)c1ccc(-c2ccc(O)cc2)cc1`, the growth in assay [1] was 50.6%; in assay [2] it was 52.3%; in assay [3], 9.71% (active); in assay [4] it was 45.4%; in assay [5], 23.3%; in assay [6], 59.4%. In assay [8], the growth is 35.2%.
For `O=C(CCl)Nc1ccccc1SCc1cc(Cl)cc2c1OCOC2`, the growth is 55.9% in assay [1]; 71.9% in assay [2]; 24.1% in assay [3]; 87.1% in assay [4]; 55.6% in assay [5]; 78.9% in assay [6]. Also, the growth in assay [8] is 96.8%.
Consider `NC(=S)N/N=C/c1ccc(OC(=O)COc2ccccc2)cn1`, for which the growth is 41.5% in assay [1]; 40.9% in assay [2]; 60.2% in assay [3]; 49% in assay [4]; 22.9% in assay [5]; 39.3% in assay [6]. Further, the growth is 31% in assay [7] and 62.4% in assay [8].
Regarding `CC(=O)c1cccc(NS(=O)(=O)c2ccc(C)cc2)c1`, the growth was 67.7% in assay [1]; 74.8% in assay [2]; -21.4% (active) in assay [3]; 43.3% in assay [4]; 39.8% in assay [5]; 60.2% in assay [6]. Also, the growth was 65.4% in assay [7] and 34.2% in assay [8].
Take `O=C(NC(=S)N1CC=CCC1)c1ccccc1`: the growth in assay [1] was 110%; in assay [2], 93.6%; in assay [3], 109%; in assay [4], 103%; in assay [5] it was 101%; in assay [6] it was 102%. Also, the growth in assay [8] was 112%.
Regarding `OCC1OC(n2ccc3c2ncn2ncnc32)C(O)C1O` (configuration not stated), the growth in assay [1] was 10.9%; in assay [2] it was 23.3%; in assay [3], 62.1%; in assay [4] it was 26.2%; in assay [5], 9.97% (active); in assay [6], 20.5%. Besides, the growth in assay [8] was 27.6%.
`OCCOc1ccc(-c2cc(-c3ccccn3)nc(-c3ccccn3)c2)cc1`: the growth in assay [1] was 17.4%; in assay [2], 15.9%; in assay [3], 22.5%; in assay [4], 2.05% (active); in assay [5], 1.69% (active); in assay [6], 6.4% (active). Further, the growth in assay [8] was 8.52% (active).
Turning to `C=CC(C)C(C)(C)O` (configuration not stated), the growth was 89.2% in assay [1]; 97.3% in assay [2]; 102% in assay [3]; 101% in assay [4]; 101% in assay [5]; 93.9% in assay [6]. Also, the growth in assay [8] is 101%.
For the molecule `CCNC(=O)OCCc1c2ccccc2nc2ccccc12`, the growth in assay [1] is 109%; in assay [2] it was 111%; in assay [3], 118%; in assay [4] it was 101%; in assay [5], 89.6%; in assay [6], 94.1%. The growth in assay [8] was 114%.
Consider `Cc1[nH]n(-c2ccccc2)c(=O)c1C=NC(=S)C(N)=S`, for which the growth is 102% in assay [1]; 108% in assay [2]; 109% in assay [3]; 104% in assay [4]; 100% in assay [5]; 89.5% in assay [6]. In addition, the growth in assay [8] was 103%.
For `Cn1c2ccccc2c2nnc(NCCCCO)nc21`, the growth in assay [1] was 76.5%; in assay [2], 101%; in assay [3] it was 110%; in assay [4] it was 93%; in assay [5], 59.2%; in assay [6], 90.1%. For the same molecule, in assay [8], the growth is 94.8%.
With `Cc1ccc(N2C(=O)c3cccc4c(N)c(S(=O)(=O)O)cc(c34)C2=O)cc1`, the growth was 112% in assay [1]; 131% in assay [2]; 115% in assay [3]; 109% in assay [4]; 110% in assay [5]; 102% in assay [6]. Besides, the growth in assay [8] is 99.3%.
On to `CN(C)Cc1ccccn1`, for which the growth in assay [1] is 102%; in assay [2], 101%; in assay [3], 103%; in assay [4] it was 103%; in assay [5] it was 97%; in assay [6], 99.8%. Moreover, the growth in assay [8] was 111%.
As for `NC(=S)N/N=C/c1ccc(OC(=O)COc2ccc(Cl)cc2)cn1`, the growth is 33.9% in assay [1]; 55% in assay [2]; 59.1% in assay [3]; 46.3% in assay [4]; 23.6% in assay [5]; 39.7% in assay [6]. Further, in assay [8], the growth was 64.8%.
For the molecule `COc1cc(C(=O)N2CCN(c3ccccc3)CC2)c2ccccc2n1`, the growth is 51.1% in assay [1]; 12.7% in assay [2]; -24.2% (active) in assay [3]; 25.2% in assay [4]; 15.8% in assay [5]; 8.75% (active) in assay [6]. Besides, the growth in assay [8] is 2.35% (active).
Regarding `CC(=O)c1cccs1`, the growth was 90% in assay [1]; 97% in assay [2]; 109% in assay [3]; 108% in assay [4]; 94.6% in assay [5]; 97.4% in assay [6]. The growth in assay [8] is 102%.

Values taken from PubChem BioAssay (NCI).
